Records with an inconclusive call do not appear. Active and inactive are the calls of the source. The call rests on the fitted dose curve; in most records, active means well fitted activation curve with a large enough effect in the repeat runs; inconclusive means weak or mixed curves; inactive means no such curve, though single readings can be large or run the other way.

The test can be described thus: qHTS assay to identify small molecule agonists of the estrogen related receptor (ERR) signaling pathway (AID 1224820). The note with it: ERR reporter cell line, luciferase agonist mode; series mostly up to 46.1 µM. The source says: National Center for Advancing Translational Sciences [NCATS]
NIH Chemical Genomics Center [NCGC]
U.S. Environmental Protection Agency [EPA]
National Institutes of Environmental Health Sciences [NIEHS]
National Toxicology Program [NTP]
Estrogen related receptors (ERRs), the first orphan nuclear receptors discovered, play an important role in the control of cellular energy metabolism. ERRs are required for high-energy production in response to the environmental challenges. ERR-alpha was also identified as an adverse marker for breast cancer progression; ERR-alpha-positive tumors have a poor prognosis. To screen and to identify environmental compounds that perturb the ERR signaling pathways could provide valuable information for potential therapeutic or preventive measures in the treatment of metabolic disease. For identifying ERR agonists, ERR cell line (provided by NTP) has been used to screen LOPAC library.
The ERR cells were dispensed at 2,000 cells/5 ul/well in 1536-well white plates using a Multidrop dispenser. After the assay plates were incubated at a 37 C/5% CO2 incubator for 6 hours, 23 nL of compounds dissolved in DMSO, positive and negative controls or DMSO only was transferred to the assay plate by a pin tool. The plates were incubated at 37 C for 18 hours. 4 ul/well of One-Glo reagent was added into the assay plates using a Flying Reagent Dispenser. After 30 min incubation at room temperature, the luminescence intensity in the plates was measured using a ViewLux plate reader.
Background: qHTS replaces the single test concentration by a dilution series.
On to `S=P(N1CC1)(N1CC1)N1CC1`, for which the call was inactive.

Consider `Brc1ccccc1-c1ccccc1`, for which the compound was classed as inactive.

On to `CSc1ccc2c(c1)N(CCC1CCCCN1C)c1ccccc1S2` (stereo not drawn), for which the compound was classed as inactive.

Regarding `CCOC(=O)N1CCC(=C2c3ccc(Cl)cc3CCc3cccnc32)CC1`, the call was inactive.

As for `COc1ccccc1OCCNCC(O)COc1cccc2[nH]c3ccccc3c12` (stereo not drawn), the compound was classed as inactive.

For the compound `O=C(NO)c1ccccc1`, the outcome was inactive.

With `O=C1NCN(c2ccccc2)C12CCN(CCCC(c1ccc(F)cc1)c1ccc(F)cc1)CC2`, the result was inactive.

Take `CC1=C(/C=C/C(C)=C/C=C/C(C)=C/C(=O)Nc2ccc(O)cc2)C(C)(C)CCC1`: the compound was called inactive.

With `CCCCCCCC/C=C\CCCCCCCC(=O)NCc1ccc(O)c(OC)c1`, the compound was classed as inactive.

For `CN1CCN(C2Cc3ccccc3Sc3ccc(Cl)cc32)CC1` (stereo not drawn), the compound was classed as inactive.

Regarding `O=C1c2c(O)ccc(O)c2C(=O)c2c(NCCNCCO)ccc(NCCNCCO)c21`, the outcome was inactive.

For the compound `CC(C)OC(=O)c1cc(C(=O)OC(C)C)cc([N+](=O)[O-])c1`, the outcome was inactive.

With `Cc1cc2c(C(C)C)c(O)c(O)c(C=O)c2c(O)c1-c1c(C)cc2c(C(C)C)c(O)c(O)c(C=O)c2c1O`, the call was inactive.

(Values after PubChem BioAssay (Tox21).)
